For 14 compounds, outcome results are on record in PubChem BioAssay (EPA / NIEHS).

Molecules are shown by their SMILES. Activity calls are given as the source filed them. Rule for the calls: active = hit-call score of the fitted dose curve at least 0.9, where 1 is the maximum; inactive = score below 0.9.

Read-out in this experiment: Tumor necrosis factor receptor 1 (TNFRSF1A), TNFRSF1A (gene 7132)
The experiment is described as follows: LTEA_HepaRG_TNFRSF1A: Life Technologies and Expression Analysis (LTEA) Assay for Tumor necrosis factor receptor 1 (TNFRSF1A) using HepaRG (AID 2283535). The note with it: mRNA level, 48 h; actives raise or lower the signal. As to the method: LTEA_HepaRG is a cell based, multiplexed-readout assay that uses HepaRG, a human liver cell line, with measurements taken at 48 hours after chemical dosing on a 96-well plate.LTEA_HepaRG_TNFRSF1A is one of 102 assay component(s) measured in the LTEA HepaRG cell culture assay. It is a marker of Cell proliferation, survival, death.Data from the assay component LTEA_HepaRG_TNFRSF1A was analyzed into 1 endpoint. This assay endpoint, LTEA_HepaRG_TNFRSF1A, was analyzed with bidirectional fitting relative to DMSO as the negative control and baseline of activity. Using a type of inducible reporter, measures of mRNA induction for gain or loss-of-signal activity can be used to understand regulation of transcription factor activity. To generalize the intended target to other relatable targets, this assay endpoint is annotated to the cytokine receptor intended target family, where the subfamily is TNF receptor.
A total of 1060 chemcials from the ToxCast library were tested in eight-point concentration-response experiments. Cell culture and cytotoxicity assays were conducted at Thermo Fisher Scientific's Custom Services facility (Madison, WI). A single lot of human HepaRG cells (Thermo Fisher Scientific, Frederick, MD) was used for the cell culture experiments. 96-well format collagen type I coated plates of human HepaRG cells were prepared using established methods. Briefly, cryopreserved HepaRG cells were thawed, plated at a density of approximately 100,000 cells/well in HepaRG Thaw, Plate, and General Purpose media (HPRG770, Thermo Fisher Scientific), and incubated for 48 hours. 0.5% DMSO was selected as vehicle control to balance the requisite need of DMSO in HepaRG cultures to maintain differentiation (for example, baseline metabolism, proportions of hepatocytes vs. cholangiocytes), while enabling further hepatic receptor pathway activation (for example, PXR and CAR) in response to chemical exposure. 48 hours after plating, the culture medium was replaced with HepaRG Serum-Free Incudtion Media. Cells were exposed to each test chemical in duplicate and maintained in CO2 incubators for another 48 hours. Chemical plates were thawed to room temperature and 200x concentrations of treatment groups were prepared. 8-point conentration-reponse curves were made with the highest exposure at 100 uM, followed by half-log dilutions, all in 0.5% DMSO. Each test plate contained variouse controls, induction positive controls (1mM phenobarbital), cytotoxicity positive controls ([…] aflatoxin B1), vehicle controls (0.5% DMSO), and total lysis controls (0.5% DMSO). Cell morphology images were taken using an Essen IncuCyte FLR automated microscope, with six 96-well plates imaged in about 24 minutes. Images were captured and exported and JPEG files. Spent culture media was transfered to black-well plates for the LDH assay, and remaining media was sorted at -80 C for later use. Cells were treated with RLT buffer and frozen until shipped for gene expression analysis. Total RNA was isolated from the cell suspension in 75 uL of Buffer RLT (Qiagen, Germantown, MD 20874) by Quintiles/Expression Analysis (Durham, NC) using a custom isolation procedure. Total RNA from each plate well was transferred to a preamplification plate. Fluidigm's 96.96 Dynamic ArrayTM (Fluidigm, Amsterdam, the Netherlands) technology was used for gene expression analyses by quantitative reverse transcription polymerase chain reaction (qRT-PCR, performed by Quintiles/Expression Analysis, Durham, NC)89. Standard TaqManTM Assays (Applied Biosystems/ThermoFisher Scientific, Foster City, CA) were used to assess the expression of 93 genes selected based on their selectivity and sensitivity to important hepatic receptors known to be modulated by environmental chemicals; importance in human hepatocyte functionality; and hepatotoxicity. […]
For the compound `Cc1cc(C)cc(C)c1`, the compound was called inactive. The result for `Clc1cccc(Cl)c1Cl` reads “inactive”. For the compound `O=C(O)C1(c2ccc3c(c2)OC[C@H](Cc2ccc(-c4ccccc4)cc2)[C@H]3O)CCCC1`, the result was inactive. `Clc1cccc(Cl)c1`: the call was inactive.

For the compound `CC(C)(C)c1ccccc1O`, the compound was classed as inactive.

Take `OCCN(CCO)CCO`: the outcome was inactive.

As to `O=C(N[C@H]1CN2CCC1CC2)c1ccc2c(c1)OCCO2`, the compound was called inactive. The same measure for `CCCCCCCCCCCCc1cccc(S(=O)(=O)O)c1`: “inactive”. With `CN(C)C(=S)S`, the outcome was inactive. As for `Oc1c(Cl)cc(Cl)cc1Cl`, the compound was called inactive. The result for `Oc1cc(Cl)c(Cl)cc1Cl` reads “inactive”; that for `CC(C)O.CC(C)O.OCCN(CCO)CCO.OCCN(CCO)CCO.[Ti]`, “inactive”. The same measure for `COc1ccccc1N`: “inactive”; for `N#Cc1cccnc1`: “inactive”.
